Only some compounds are listed: those with a hit (about 1.9% of all), similar ones and a draw of the others.
Efa HMGR inh: inhibitors of E. faecalis class II HMGR, primary screen, biochemical, Enterococcus faecalis | inhibition, % at 10 µM | purified E. faecalis HMGR, NADPH absorbance 340 nm kinetic | hit rate 0.41% among 190,000 | HMG-CoA reductase (Enterococcus faecalis, mvaE);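 active means inhibition above a set limit, the median over all tested compounds plus 3 SD, cut at about 9.5% in these data; inconclusive means no clear call, values can overlap the other calls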;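 further: enzyme runs in reverse so mevalonate oxidation gives rising NADPH absorbance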
NCF1 inh: p47phox/p22phox peptide binding inhibitors, primary screen, biochemical, uHTS, NADPH oxidase regulatory subunit. fluorescence polarization, 2 h. inhibition, % at 24.7 µM. hit rate 0.53% among 220,000;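 active means inhibition above about 30%, limit read from the data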
Target sequence (P14598 whole entry, looked up): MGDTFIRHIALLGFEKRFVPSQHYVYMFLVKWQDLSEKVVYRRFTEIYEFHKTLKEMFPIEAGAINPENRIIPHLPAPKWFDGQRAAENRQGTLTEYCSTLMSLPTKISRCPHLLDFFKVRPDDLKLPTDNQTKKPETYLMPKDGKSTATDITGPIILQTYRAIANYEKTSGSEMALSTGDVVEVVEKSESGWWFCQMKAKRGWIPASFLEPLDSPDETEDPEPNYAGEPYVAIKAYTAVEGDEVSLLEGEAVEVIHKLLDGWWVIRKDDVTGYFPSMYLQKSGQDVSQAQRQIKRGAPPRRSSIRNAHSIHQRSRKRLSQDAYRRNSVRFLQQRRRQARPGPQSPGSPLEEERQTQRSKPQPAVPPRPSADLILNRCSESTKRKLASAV
dFosB act-1: activators of delta FosB homodimer, primary screen, biochemical, fluorescence polarization, TAMRA-CDK5 oligo, single point; activation, % at 25 µM; Protein FosB (Mus musculus), P13346; purified delta FosB; percent of positive-control signal above neutral wells; hit rate 0.99% among 340,000;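 active means mean activation above about 17%, with every replicate also reaching it, limit read from the data, passing the limit was not always enough; inconclusive means only one of the two conditions met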
Target sequence (P13346 whole entry, looked up): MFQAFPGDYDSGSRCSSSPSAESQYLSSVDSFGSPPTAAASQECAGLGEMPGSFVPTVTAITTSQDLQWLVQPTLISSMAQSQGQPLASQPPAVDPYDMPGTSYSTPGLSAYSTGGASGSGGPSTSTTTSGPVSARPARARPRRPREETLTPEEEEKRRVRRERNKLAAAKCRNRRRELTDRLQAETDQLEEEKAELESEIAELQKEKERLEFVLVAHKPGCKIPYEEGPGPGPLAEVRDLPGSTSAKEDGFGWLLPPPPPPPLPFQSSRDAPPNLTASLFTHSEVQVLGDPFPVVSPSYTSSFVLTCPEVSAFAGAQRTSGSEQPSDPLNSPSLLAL
14-3-3 Bad PPI: inhibitors of 14-3-3 zeta/Bad binding, primary screen, biochemical, TR-FRET, bovine 14-3-3 zeta. TR-FRET 14-3-3zeta/Dy647-pBad peptide displacement, 1 h. 14-3-3 protein zeta/delta (Bos taurus), P63103. inhibition, % at 21.7 µM. hit rate 0.71% among 220,000;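 active means inhibition above about 70%, limit read from the data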
dFosB act-2: activators of mouse delta FosB DNA binding, confirmation, biochemical, fluorescence polarization, TAMRA-CDK5 oligo, cherry-picked samples; shares compounds with dFosB act-1; AID 588690, 2011; purified delta FosB; normalised: neutral wells 0, positive control 100; activation, % at 24.9 µM; 2,400 tested, under 10 active;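 active means highest replicate activation at or above 34% and every replicate reaching that threshold; inconclusive means meets only one of the two criteria; inactive means meets neither criterion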;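 further: higher polarization means more probe DNA bound by delta FosB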
Of the large screens only hits and unclear results are named; the others gave an inactive call (follow-up assays come after a bar, where shown).

COc1ccc(C)cc1NC(=O)CNC(=O)Cn1ccc2ccccc2c1=O	dFosB act-1 47 | dFosB act-2 inactive
COc1cccc(C(=O)Nc2nnc(-c3ccc(Cl)cc3)o2)c1	dFosB act-1 22.8 (no result: Efa HMGR inh) | dFosB act-2 inactive
COc1cc(C(=O)NCc2ccc(-c3nc4ccccc4o3)cc2)cc(OC)c1OC	dFosB act-1 27.3 | dFosB act-2 inactive
Cc1ccc(-n2c3c(cc(C(=O)O)c2=O)C(=O)CC(C)(C)C3)cc1	none
NC(=O)c1ccc(-c2nnn(CC(=O)N(C3CCCCC3)C3CCS(=O)(=O)C3)n2)cc1 (stereo not drawn)	none (no result: Efa HMGR inh, NCF1 inh, 14-3-3 Bad PPI)
Cc1cc(C)c2c(N)c(C(=O)c3ccccc3)oc2n1	none
Cn1c2ccccc2c2cnn(CC(=O)Nc3ccc(Cl)cc3)c(=O)c21	dFosB act-1 25.9 (no result: Efa HMGR inh) | dFosB act-2 inactive
Cc1ccc(-c2cc(C(F)F)n3ncc(C(=O)NCc4ccco4)c3n2)cc1	none
Cc1cnc(SCCc2ccncc2)nc1C	none (no result: dFosB act-1)
CCc1ccc(-n2nnnc2SCC(=O)Nc2ccc(NC(C)=O)cc2)cc1	dFosB act-1 17.8 (no result: Efa HMGR inh, NCF1 inh, 14-3-3 Bad PPI) | dFosB act-2 inactive
COCCN(C(=O)Cc1cccs1)c1nnc(-c2cccnc2)s1	none
Clc1cc(Cl)cc(Nc2ncnc(-n3cccc3)n2)c1	dFosB act-1 29.9 (no result: Efa HMGR inh) | dFosB act-2 inactive
Cc1nn(CCN)c(C)c1Cl	none
c1cc2c3c(cccc3c1)NC1(CCC3(CC1)Nc1cccc4cccc(c14)N3)N2	none (no result: Efa HMGR inh)
O=C(OCC(=O)c1ccc[nH]1)c1ccc(F)c(S(=O)(=O)N2CCOCC2)c1	none (no result: Efa HMGR inh, NCF1 inh, 14-3-3 Bad PPI)
Cc1c(Cl)cccc1NC(=O)CC1Oc2ccccc2NC1=O (stereo not drawn)	dFosB act-1 23 (no result: Efa HMGR inh, NCF1 inh, 14-3-3 Bad PPI) | dFosB act-2 inactive
O=C(CCn1c(=O)c2cccn2c2cccnc21)NCc1cccc(Cl)c1	dFosB act-1 21.2 (no result: Efa HMGR inh, NCF1 inh, 14-3-3 Bad PPI) | dFosB act-2 inactive
O=C(Cn1c(=O)cnc2ccccc21)NNC(=O)c1ccc(Cl)cc1	none (no result: Efa HMGR inh, NCF1 inh, 14-3-3 Bad PPI)
COc1ccc(CCn2c(=N)c(C(=O)NCCN3CCOCC3)cc3c(=O)n4cccc(C)c4nc32)cc1OC	dFosB act-1 22 (no result: Efa HMGR inh, NCF1 inh, 14-3-3 Bad PPI) | dFosB act-2 inactive
O=c1[nH]c(SCc2nc3c(cnn3-c3ccccc3)c(=O)[nH]2)nc2ccccc12	dFosB act-1 43.7 | dFosB act-2 inactive
Cc1ccc(-c2nnn(CC(=O)N(Cc3ccccc3)C(C(=O)NC3CCCC3)c3ccncc3)n2)o1 (stereo not drawn)	dFosB act-1 33.4 | dFosB act-2 inactive
CCN(CC)CCNC(=S)Nc1ccc2nc(N3CCN(C)CC3)cc(C)c2c1	dFosB act-1 23.9 (no result: Efa HMGR inh, NCF1 inh, 14-3-3 Bad PPI) | dFosB act-2 inactive
CCOc1cc(/C=N/NC(=O)C(=O)NCc2ccc3c(c2)OCO3)ccc1OCC(=O)N1CCOCC1	dFosB act-1 19.7 (no result: Efa HMGR inh, NCF1 inh, 14-3-3 Bad PPI) | dFosB act-2 inactive
COC(=O)c1ccccc1NC(=O)CSc1nnnn1-c1ccc(C)cc1C	dFosB act-1 30.9 | dFosB act-2 inactive
CC1OC(Oc2ccc3ccc(=O)oc3c2-c2c(O)ccc3cc(Oc4ccc5ccc(=O)oc5c4)c(=O)oc23)C(O)C(O)C1O (stereo not drawn)	none
CCN(CC)CCNC(=S)Nc1ccc2nc(N3CCCC3)cc(C)c2c1	dFosB act-1 32.1 | dFosB act-2 inactive
O=[N+]([O-])c1ccc(Nc2nc(NCCO)nc(N3CCCC3)n2)cc1	none
O=C(CCNC(=O)c1ccccc1Cl)Nc1cc(C(F)(F)F)ccc1Cl	dFosB act-1 34 | dFosB act-2 inactive
COc1ccc(-c2cc3c(=O)n(CC(=O)Nc4ccc(Cl)cc4)ncn3n2)cc1	dFosB act-1 30.6 (no result: Efa HMGR inh, NCF1 inh, 14-3-3 Bad PPI) | dFosB act-2 inactive
COc1cc(OC)cc(-c2nnc(NC(=O)c3ccc4c(c3)OCCO4)o2)c1	dFosB act-1 25.7 (no result: Efa HMGR inh, NCF1 inh, 14-3-3 Bad PPI) | dFosB act-2 inactive
O=C(Cn1c2ccccc2c(=O)c2ccccc21)Nc1cccc(F)c1	dFosB act-1 37 | dFosB act-2 inactive
O=[N+]([O-])c1ccccc1OCCOc1ccccc1[N+](=O)[O-]	dFosB act-1 23 (no result: Efa HMGR inh) | dFosB act-2 inactive
Cn1nc(-c2ccc(C(=O)Nc3cccc(Cl)c3)cc2)c2ccccc2c1=O	dFosB act-1 40.2 | dFosB act-2 inactive
COc1ccc(C2N=C(c3ccccc3)NO2)cc1OC (stereo not drawn)	none (no result: Efa HMGR inh, NCF1 inh, 14-3-3 Bad PPI)
CCOC(=O)c1c(NC(=O)CCC(=O)O)sc2c1CC(C)(C)OC2	none
S=C(NCc1ccco1)N1CCN(c2cccc(Cl)c2)CC1	none (no result: NCF1 inh)
COc1ccc(S(=O)(=O)NN(C)c2nc(C(F)(F)F)nc3ccccc23)cc1	none
Cc1nn(Cc2c(Cl)cccc2Cl)c(Cl)c1/C=N/NC(=O)c1cccnc1	dFosB act-1 55.5 | dFosB act-2 inactive
O=[N+]([O-])c1ccc(/C=N/Nc2ccnc3cc(Cl)ccc23)o1	none (no result: Efa HMGR inh, NCF1 inh, 14-3-3 Bad PPI)
Cc1nn(-c2cccc(Cl)c2)c(Cl)c1/C=N/NC(=O)c1cccnc1	dFosB act-1 22.5 | dFosB act-2 inactive
CCOc1ccccc1CNC(=O)CCNC(=O)Cn1ccc2ccccc2c1=O	dFosB act-1 22.7 | dFosB act-2 inactive
CCCCn1c(N)c(N(CC(C)C)C(=O)C2CCN(S(=O)(=O)c3ccccc3)CC2)c(=O)[nH]c1=O	dFosB act-1 55.3 (no result: Efa HMGR inh, NCF1 inh, 14-3-3 Bad PPI) | dFosB act-2 inactive
Cc1cccc(NC(=O)c2cc(S(=O)(=O)N3CCc4ccccc43)cn2C)c1C	dFosB act-1 40 (no result: Efa HMGR inh, NCF1 inh, 14-3-3 Bad PPI) | dFosB act-2 inactive
c1ccc(CN(CC2=NCCN2)c2ccccc2)cc1	none
CC(C)(C)c1cc(NCc2ccccn2)n2ncc(-c3ccc(Cl)cc3)c2n1	none (no result: Efa HMGR inh)
CC(C)(CO)NC(=O)CC1C(=O)NCCN1Cc1ccc(-c2ccccc2)cc1 (stereo not drawn)	none
O=C(Cn1nc(C(=O)O)c2ccccc2c1=O)Nc1cccc(S(=O)(=O)N2CCCCCC2)c1	dFosB act-1 32 (no result: Efa HMGR inh, NCF1 inh, 14-3-3 Bad PPI) | dFosB act-2 inactive
COc1ccc(NC(=O)c2ccc(NC(=O)CCS(=O)(=O)c3cccs3)cc2)cc1	dFosB act-1 30 (no result: Efa HMGR inh, NCF1 inh, 14-3-3 Bad PPI) | dFosB act-2 inactive
CSc1ccc(C2NC(=O)CCC2[N+](=O)[O-])cc1 (stereo not drawn)	none (no result: Efa HMGR inh, NCF1 inh, 14-3-3 Bad PPI)
Cc1c(CCOC(=O)CC23CC4CC(CC(C4)C2)C3)sc[n+]1CC(=O)c1ccccc1	none
CC1=NN(c2cccc(F)c2)C(=O)/C1=C/c1ccc(N(C)C)cc1	none (no result: Efa HMGR inh, NCF1 inh, 14-3-3 Bad PPI)
CC(=O)c1cc2c(cc1NS(=O)(=O)c1ccccc1)OCO2	none
COc1ccc(C(C)=O)cc1COC(=O)c1c(C)noc1C	none
Cc1cc(Nc2ccc3c(c2)OCCO3)c2cccc(C)c2n1	dFosB act-1 30.6 | dFosB act-2 inactive
Cc1ccc(Nc2nc(N)c3ccccc3n2)cc1C	dFosB act-1 42 (no result: Efa HMGR inh, NCF1 inh, 14-3-3 Bad PPI) | dFosB act-2 inactive
COc1ccc2cc(C(=O)Nc3ccc(Cl)cc3)sc(=O)c2c1OC	dFosB act-1 70.7 | dFosB act-2 inactive

Source: PubChem
